The whole screen tested about 420,000 compounds, of which about 50,000 (12%) were called active. Another 26% or so got no clear call; they are omitted. The sample holds actives, similar compounds and a random draw of the others, so the mix is not that of the screen. A number with no mark means an inactive call. Calls follow the shape of the dose curve; as a rule, active = well fitted inhibition curve with a large enough effect; inconclusive = small, poorly fitted or top-dose-only effect; inactive = flat fitted curve, though single readings scatter.
Assay: qHTS for Inhibitors of human tyrosyl-DNA phosphodiesterase 1 (TDP1): qHTS in cells in presence of CPT; also: nearly all actives have a fitted effect of over 55% in size
Details: chicken DT40 Tdp1-/-;hTDP1 cells + 20 nM CPT, ATP luminescence, 48 h; series mostly up to 46.2 µM; activity change, negative = growth inhibition: at the top concentration
Outline: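 Chicken DT40 Tdp1-/- cells stably complemented with human TDP1 were seeded at 400 cells/well in medium containing 20 nM camptothecin, exposed to pin-transferred compounds, and grown at 37 °C for at least 48 hr. Viability was read as ATP luminescence.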
% is scaled to controls: 0 for no effect and ±100 for the full control effect; potency is read from the fitted curve at half-maximal effect.

| Structure (SMILES) | activity change, negative = growth inhibition | Potency |
| --- | --- | --- |
| Cc1ccc(NC(=O)COc2ccc(/C=N\NC(=O)c3cccnc3)cc2)cc1C | -5.23% |  |
| CCOc1ccc(CN2CCN(Cc3ccc(C)o3)CC2CCO)cc1 (stereo not drawn) | -29% |  |
| CC(=O)Nc1ccc(C(=O)CSc2nnc(Cc3ccccc3)o2)cc1 | -9.59% |  |
| CN(Cc1cc2cc(F)ccc2[nH]1)Cc1nc(-c2cnccn2)no1 | 9% |  |
| CCCCN1C(N)=NC[C@@H]1Cc1ccccc1 |  | 7.31 µM (active) |
| CCc1ccc(N(CC(=O)Nc2sc3c(c2C(=O)OC)CCCC3)S(C)(=O)=O)cc1 |  | 23.1 µM (active) |
| COC(=O)C1=C(C(=O)c2ccc(C)cc2)C(c2ccccc2)n2nnnc2N1 (stereo not drawn) | 6% |  |
| COc1ccc(CNC(=O)CSc2n[nH]c(N)n2)cc1OC | -5.36% |  |
| CCOc1ccc(C2=CC(c3ccccc3)n3ncnc3N2)cc1 (stereo not drawn) | -29.3% |  |
| NC(=O)N1CCc2ccccc21 |  | inactive |
| CC(C)CC(N=C1NC(C)(C)Cc2ccccc21)C(=O)O (stereo not drawn) | -1.87% |  |
| CC(=O)c1ccc(NC(=O)Cn2c(=O)oc3ccccc32)cc1 |  | inactive |
| Cc1cc(C)cc(-n2ccnc2SCC(=O)Nc2nc3ccccc3s2)c1 |  | 18.4 µM (active) |
| COCCn1c(SCC(=O)Nc2ccc(F)cc2F)nc2c(c1=O)SCC2 | -8.27% |  |
| OC(COc1ccc2ccccc2c1)Cn1cncn1 (stereo not drawn) | 4.84% |  |
| N#Cc1cc([N+](=O)[O-])ccc1NC(=O)COC(=O)c1cnccn1 | -21.5% |  |
| CCOc1cc(NC(=O)Nc2ccccc2)c(OCC)cc1NC(=O)CC | 1.31% |  |
| Cc1nn(C)c(C)c1NS(=O)(=O)c1ccc(OC(F)(F)F)cc1 |  | 23.1 µM (active) |
| CCOC(=O)c1c(S(=O)(=O)N2CCCC(C(=O)NCc3ccc(F)cc3)C2)c(C)n(CC)c1C (stereo not drawn) | -14.2% |  |
| CCCCn1c(N)c(N(CCOC)C(=O)c2cccc(OCc3ccccc3)c2)c(=O)[nH]c1=O | -10.2% |  |
| COc1ccc(-c2csc(NC(=O)c3ccc(N4C(=O)CCC4=O)cc3)n2)cc1OC | -0.306% |  |
| NS(=O)(=O)c1cc(C(=O)OCC(=O)NNC(=O)c2ccccc2)ccc1Cl | 4.84% |  |
| COc1ccc(-c2nc(SCC(=O)N3CCCC3)n[nH]2)cc1 | -4.75% |  |
| O=c1c(CN2CCOc3ccc(CN4CCC(Oc5cccnc5)CC4)cc3C2)coc2ccccc12 | 0.59% [at 9.04 µM] |  |
| Cc1c(C(=O)OCC(=O)N2CCCC2=O)oc2ccccc12 | 14.4% |  |
| COc1cc(OC)cc(-c2nc3nc(C)c(CCC(=O)Nc4ccc(C)cc4)c(C)n3n2)c1 | -9.57% |  |

| Structure (SMILES) | activity change, negative = growth inhibition | Potency |
| --- | --- | --- |
| O=C(NCc1ccccc1)[C@H]1C[C@@H]1[C@H](NP(=O)(c1ccccc1)c1ccccc1)c1ccccc1 |  | 18.4 µM (active) |
| CC(C)N1C(=O)N(c2ccccc2)C(C)(O)CC1(C)C (stereo not drawn) | -17% |  |
| OC[C@H]1O[C@@H](c2nc(-c3nc(-c4ccc(F)cc4)no3)cs2)[C@H](O)[C@@H](O)[C@H]1O | -1.35% |  |
| Cc1ccn(CC(=O)NC2CCCN(Cc3ccccc3F)C2)n1 (stereo not drawn) | 6.73% |  |
| CCN(CC)CCNCc1ccc(OCc2ccc(Cl)nc2)c(OC)c1 | -5.45% |  |
| COc1ccccc1CNc1ncncc1-c1cccc(NS(C)(=O)=O)c1 | -0.692% |  |
| COc1ccc(NC(=O)CNc2cc(S(=O)(=O)N3CCOCC3)ccc2N2CCOCC2)c(OC)c1 | -1.41% |  |
| O=C1/C(=C\c2ccc([N+](=O)[O-])cc2)CS(=O)(=O)C/C1=C/c1ccc([N+](=O)[O-])cc1 |  | 0.0259 µM (active) |
| CCOc1cc2c(Cl)ncnc2c(OCC)c1OCC | 1.52% |  |
| CC1CCCCN1S(=O)(=O)CCNC(=O)c1ccccc1 (stereo not drawn) | -22.8% |  |
| O=C(CCN1C(=O)c2ccncc2C1=O)Nc1cc(F)ccc1F | -2.86% |  |
| Cc1c(C(=O)NCC2CC2)sc(=O)n1Cc1cccc(F)c1 | -13.6% |  |
| COc1cc(-c2noc(C3CCCN(S(=O)(=O)c4cccc(Cl)c4)C3)n2)cc(OC)c1OC (stereo not drawn) |  | 12.6 µM (active) |
| COc1ccc(N/C=C(\C2OC(=O)c3ccccc32)[N+](=O)[O-])cc1 (stereo not drawn) | -1.24% |  |
| O=C(Nc1cccc(S(=O)(=O)Nc2ccc(Cl)cc2)c1)c1ccc2c(c1)OCCO2 |  | 13 µM (active) |
| COc1ccc(NC(=O)/C(C#N)=C\c2cc(OC)c(OCc3ccc(C(=O)O)cc3)cc2Br)cc1 | 0.494% |  |
| O=[N+]([O-])c1cccc(/C=N/Nc2ncc(Br)cn2)c1 | -2.55% |  |
| CCOC(=O)C(Cc1ccccc1)NC(=O)CCC(=O)c1ccc(OC)cc1 (stereo not drawn) | 7.45% |  |
| CN(C)S(=O)(=O)c1cccc(NC(=O)COC(=O)/C=C/c2cccs2)c1 | 8.48% |  |
| CN(Cc1ccccc1)C(=O)c1cn(C)c2ccc(S(=O)(=O)N(C)C3CCCCC3)cc2c1=O | -20% |  |
| CCOc1ccc(CCNC(=O)COC(=O)c2ccc(F)c(S(=O)(=O)N3CCOCC3)c2)cc1OCC | 7.66% |  |
| C#CCOCCOCCOCCNc1nc(N2CCN(C(=O)C([C@@H](C)CC)n3cc(C(N)COC(=O)C(F)(F)F)nn3)CC2)nc(N2CCN(C(=O)[C@H](Cc3ccc(O)cc3)n3cc(C(N)[C@H](C)CC)nn3)CC2)n1 (stereo partly drawn) | -7.81% |  |
| Cc1csc(=O)n1CCC(=O)OCC(=O)NNC(=O)c1ccc(Br)cc1 | 3.49% |  |
| Cc1csc(-c2coc3cc(O[C@@H]4O[C@H](CO)[C@@H](O)[C@@H](O)[C@H]4O)ccc3c2=O)n1 | 8.48% [at 9.04 µM] |  |
| O=C1c2ccccc2NC(c2ccccc2O)N1NS(=O)(=O)c1ccccc1 (stereo not drawn) | -5.28% |  |
| CCc1ccc(CN(C)C(=O)CCc2nnc(-c3ccc(-c4ccccc4)cc3)o2)nc1 |  | 18.4 µM (active) |

| Structure (SMILES) | activity change, negative = growth inhibition | Potency |
| --- | --- | --- |
| COc1ccccc1CSc1nc2ccccc2[nH]1 | -20.9% |  |
| O=C(NCC(=O)N1CCN(c2ncc(C(F)(F)F)cc2Cl)CC1)c1ccc(Br)o1 |  | 16.4 µM (active) |
| CCOC(=O)c1ccc(Nc2cc(C)nc3nc(C)nn23)cc1 | 1.9% |  |
| CCc1cccc(NC(=O)c2cnc(N3CCOCC3)c3ccccc23)c1 |  | 20.6 µM (active) |
| CCCCNC(=O)C[C@@H]1C[C@@]2(C(=O)OCC)CCC=C2N(Cc2ccco2)C1=O | -11.1% |  |
| COn1c(=O)c(=O)n(OC)c2ccccc21 | 0.332% |  |
| CCN(CC)CCCC(C)n1c2nc(=O)[nH]c(=O)c-2nc2cc(Cl)ccc21 (stereo not drawn) |  | 8.2 µM (active) |
| CCn1c(SCc2ccccc2)nc2cc(OC)c(OC)cc2c1=O | -16% |  |
| COc1ccc(C2=NS(=O)(=O)N(C)C(C(=O)N3CCCCC3)=C2)cc1 | -1.91% |  |
| O=C(CN1CCN(c2ccc(Cl)cc2)CC1)c1ccccc1 | -26.7% |  |
| COc1cc(NC(=S)NNC(=O)CC(C)C)c(OC)cc1Cl | -18.9% |  |
| Cn1cc(CN2CCCC(CO)C2)c(-c2ccc(Oc3ccccc3)cc2)n1 (stereo not drawn) | -29.3% |  |
| Cc1ccc2cccc(NC(=O)c3ccc(OC(C)C)cc3)c2n1 |  | 18.4 µM (active) |
| CC1CCCN(Cc2c(O)ccc3c(=O)c(Oc4ccc(C(C)(C)C)cc4)c(C(F)(F)F)oc23)C1 (stereo not drawn) | -18.6% |  |
| CCN(CC)C(=O)C1CCCN(Cc2cccc(Cl)c2)C1 (stereo not drawn) | -27.2% |  |
| Cc1ccc(N2C(=O)CC(Sc3ncn[nH]3)C2=O)cc1 (stereo not drawn) |  | 5.17 µM (active) |
| CC(=O)Nc1ccc(Oc2ccc3c(c2)C(=O)NC3=O)cc1 | 25.5% |  |
| Cc1cc(C)cc(NS(=O)(=O)c2ccc3[nH]cc(C(=O)N4CCCCC4)c(=O)c3c2)c1 | 1.93% |  |
| COc1cc(OC)c(NC(=O)c2c3c(nn2C)-c2ccccc2SC3)cc1Cl | -88.3% |  |
| CCc1ccc(C(=O)OCC(=O)Nc2cccc(S(=O)(=O)NC3=NCCCCC3)c2)cc1 | 8.22% |  |
| CCOC(=O)N1CCC(Nc2c(NCCN3CCN(c4cccc(Cl)c4)CC3)c(=O)c2=O)CC1 | -3.1% |  |
| O=C(CSc1nnc(SCc2ccc(Cl)cc2)s1)N/N=C/c1ccccc1Cl |  | 18.4 µM (active) |
| Cc1cc(C(=O)OCC(=O)Nc2ccccc2Cl)c(C)o1 | -12.6% |  |
| COc1cc(F)ccc1-c1cc(C(=O)NCC2CCCCC2)[nH]n1 | -24.6% |  |
| CC(C)(C)Nc1nc(-c2ccccn2)nc2ccccc12 |  | 4.61 µM (active) |
| O=C(N/N=C/c1ccc(Cl)c(Cl)c1)c1ccc2nc[nH]c2c1 | -76.4% |  |

| Structure (SMILES) | activity change, negative = growth inhibition | Potency |
| --- | --- | --- |
| Nc1ccc2[nH]c(=S)sc2c1 | -27.9% |  |
| CCn1c(SCc2cc(=O)n3ccsc3n2)nc2ccccc21 | -1.26% |  |
| CCOc1cc(/C=C(/C#N)c2ccc(Cl)cc2)cc(Cl)c1OCC(=O)O | -4.71% |  |
| CC(C)Oc1ccc(Oc2ccc(C(F)(F)F)cn2)cc1 | -7.36% |  |
| O=C(COC(=O)c1cnccn1)Nc1ccc(Cl)cc1C(F)(F)F | -2.73% |  |
| CC1=C(C(=O)N(C)C)CC(CC(=O)NCCc2ccccn2)C(=O)N1CCC1=CCCCC1 (stereo not drawn) | 5.55% |  |
| CN(CC(=O)NCc1ccc2c(c1)OCO2)CC(=O)Nc1ccc(F)c(F)c1F | -7.17% |  |
| CC(=O)C[C@@H]1OC[C@H](CO)N1S(=O)(=O)c1ccc(C)cc1 | -5.46% |  |
| Cc1c(NC(=O)c2cc(=O)c3ccccc3o2)c(=O)n(-c2ccccc2)n1C | 6.89% |  |
| O=C(NN1C(=O)C2CCCCC2C1=O)c1ccco1 (stereo not drawn) | 4.06% |  |
| CNC(=O)NC(=O)C(OC(=O)c1cccc(S(=O)(=O)N2CCCCC2)c1)c1ccccc1 (stereo not drawn) | -8.68% |  |
| CC(=O)Nc1ccc(CN2CCC(Oc3ccc(C(=O)N4CCCC4)cc3)CC2)cc1 | -13.6% |  |
| C=C(C)CNC(=S)/N=c1\scc(C)n1CC |  | 18.4 µM (active) |
| Cc1ccc(-n2nc(CO)c(C(=O)NCCc3ccccc3)n2)cc1 | 8.8% |  |
| Cc1c(C(=O)NCCCc2ccccc2)cccc1[N+](=O)[O-] | 9.3% |  |
| O=C(Oc1cc(OC(=O)c2ccccc2)c2c(c1)OC(c1ccc(OC(=O)c3ccccc3)c(OC(=O)c3ccccc3)c1)[C@@H](OC(=O)c1ccccc1)C2)c1ccccc1 (stereo partly drawn) | 11.4% |  |
| COc1ccc2occ(C(=O)c3ccc(N=C(C)N(C)C)cc3)c2c1 |  | 16.4 µM (active) |
| C=CCn1cc(Cl)cc(C(=O)Nc2ccccc2)c1=O | 17.1% |  |
| COc1cc(C2C(C(=O)c3sc(C)nc3C)=C(O)C(=O)N2CCN(C)C)cc(OC)c1OC (stereo not drawn) | 17.6% |  |
| Cc1nc2ccc(C(=O)N/N=C/c3ccc(O)cc3)cc2[nH]1 | 4.58% |  |
| COc1ccc(O)c(C(=O)c2cnc3c(c2)c(-c2ccc(F)cc2)c(C#N)c(=O)n3C)c1 | -34.5% |  |
| COCCCNC(=O)/C(C#N)=C/c1c(N2CCCCCC2)nc2ccccn2c1=O | 3.95% |  |
| CC1(C)Cc2cccc(OCC(=O)NCc3ccccc3)c2O1 | -13.5% |  |
| O=C1CC(N2CCN(c3ccc(F)cc3)CC2)C(=O)N1c1ccccc1 (stereo not drawn) | -10.3% |  |
| COC(=O)c1ccc(NC(=O)C23CC4CC(C2)CC(n2cnc(Cl)n2)(C4)C3)cc1 |  | 20.6 µM (active) |
